Test results published in PubChem BioAssay (NCATS).
Inconclusive results are not listed. The source made the active and inactive calls. Unless noted, calls come from the whole dose curve.

Assays:
[1] = biological target: Luciferin 4-monooxygenase (Photinus pyralis) (UniProt P08659); assay: Biochemical firefly luciferase enzyme assay for NPC (AID 624030; active = well fitted curve in the direction sought with a large enough effect; an effect the other way counts as inactive or inconclusive;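 note: purified P. pyralis luciferase at 10 nM with luciferin and ATP substrate; 0% = DMSO and -100% = full luciferase inhibition by PTC124 control; nearly all actives have a fitted effect of over 70% in size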); conditions: purified P. pyralis luciferase, luminescence, 5 min; series mostly up to 58.6 µM
Outline: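 Purified P. pyralis luciferase at 10 nM in 50 mM Tris Acetate (final), luminescence read within 5 minutes of enzyme addition to compounds. Activity normalised to PTC124 versus DMSO; concentration-response curves classed by r2, magnitude and activity.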

[2] = S16 Schwann cell PMP22 intronic element firefly luciferase assay (AID 624032; active = well fitted curve in the direction sought with a large enough effect; an effect the other way counts as inactive or inconclusive;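 note: plate controls were DMSO for no effect and PTC124 positive control mean for full effect; nearly all actives have a fitted effect of over 30% in size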); conditions: S16 rat Schwann cells, PMP22 element FLuc, 24 h; series mostly up to 57.5 µM
Outline: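 Rat S16 Schwann cells stably carrying firefly luciferase driven by a PMP22 intronic element, in 10% FBS, treated 24 h at 37 C. ONE-Glo luminescence normalized to PTC124 control and DMSO (0%); curves classed by r2, magnitude and activity.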

[3] = biological target: Estrogen receptor (Homo sapiens) (UniProt P03372); assay: qHTS assay for small molecule antagonists of estrogen receptor alpha signaling (AID 588513; active = well fitted curve in the direction sought with a large enough effect in the signal ratio, with a control signal flat, not every such curve was filed as active; the % refers to the signal ratio; note: % is set by controls: 0 for no effect and ±100 for the full control effect); conditions: ER-alpha-UAS-bla HEK293, beta-lactamase ratio, antagonist mode; series mostly up to 76.9 µM
Outline: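 ER-alpha-UAS-bla GripTite HEK 293 cells in 2% charcoal/dextran-treated FBS medium; compounds titrated (1:2, duplicate), then stimulated with 0.5 nM 17-beta-estradiol for 18 h at 37C. CCF4 beta-lactamase fluorescence; Hill-fit IC50 and efficacy.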

[4] = biological target: Estrogen receptor (Homo sapiens) (UniProt P03372); assay: qHTS assay for small molecule agonists of estrogen receptor alpha signaling (AID 588514); conditions: ER-alpha-UAS-bla HEK293, beta-lactamase ratio, 18 h; series mostly up to 76.8 µM; note: potency is the fitted concentration of half-maximal effect; nearly all actives have a fitted effect of over 70% in size
Outline: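 Cells were plated at 5000/well, incubated 4 hrs at 37 C, dosed with compound titration series, incubated 18 hrs at 37 C, loaded with CCF4 dye for 2 hrs at RT, then fluorescence was read.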

[5] = biological target: Bile acid receptor (Homo sapiens) (UniProt Q96RI1); assay: qHTS assay for small molecule antagonists of farnesoid X receptor signaling (AID 588526); conditions: HEK293T FXR-UAS-bla, beta-lactamase ratio, antagonist mode; series mostly up to 76.7 µM; note: % is set by controls: 0 for no effect and ±100 for the full control effect
Outline: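 Antagonist mode: titrated compounds tested against chenodeoxycholic acid stimulation (normalized to 50 uM CDCA and DMSO) in GeneBLAzer HEK293T cells for 16 h. Beta-lactamase read by CCF4 fluorescence; IC50 from Hill fits.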

[6] = qHTS assay for small molecule antagonists of peroxisome proliferator-activated receptor delta signaling (AID 588535); conditions: HEK293T PPARd-UAS-bla, beta-lactamase FRET ratio, 18 h; 460 nm channel;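 note: cells co-treated with a PPAR-delta agonist as stimulator during compound exposure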
Outline: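 Antagonist-mode beta-lactamase reporter (GeneBLAzer PPAR-delta-UAS-bla) in HEK293T cells, 2% charcoal/dextran FBS, 4000 cells/well. Compound titrations, 18 h at 37 C; CCF4 ratio read, IC50 and efficacy from Hill fits.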

[7] = biological target: Vitamin D3 receptor (Homo sapiens) (UniProt P11473); assay: qHTS assay for small molecule antagonists of vitamin D receptor signaling (AID 588541); conditions: HEK293T VDR-UAS-bla, beta-lactamase ratio, antagonist mode; series mostly up to 76.7 µM;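 note: receptor activated by calcitriol during compound treatment; % is set by controls: 0 for no effect and ±100 for the full control effect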
Outline: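 VDR-UAS-bla HEK293T cells in 2% charcoal-stripped FBS were stimulated with 1-alpha,25-dihydroxyvitamin D3 (3 nM final) plus compound for 16 h at 37 C. The beta-lactamase CCF4 readout was normalized to 50 nM agonist and DMSO, and Hill fits gave IC50.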

[8] = qHTS assay for small molecule agonists of retinoid X receptor alpha signaling (AID 588544); conditions: HEK293T RXRa-UAS-bla, beta-lactamase reporter, 18 h; 530 nm emission;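 for activation: 0% = DMSO basal wells and 100% = reference agonist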
[9] = biological target: Retinoic acid receptor RXR-alpha (Homo sapiens) (UniProt P19793); assay: as above; conditions: HEK293T RXRa-UAS-bla, beta-lactamase reporter, 18 h; series mostly up to 76.7 µM
[10] = biological target: Thyroid hormone receptor beta (Homo sapiens) (UniProt P10828); assay: qHTS assay for small molecule agonists of thyroid hormone receptor beta signaling (AID 588545); conditions: TR-UAS-bla GripTite HEK 293, beta-lactamase ratio, agonist mode, 18 h; series mostly up to 76.7 µM
Outline: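 HEK 293 TR-UAS-bla; agonist mode; 18 hrs, 37 C; CCF4, ex 405/em 460 and 530 nm; norm. T3 10 nM = 100%, DMSO = 0%; Hill fit → EC50, efficacy.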

[11] = qHTS assay for small molecule antagonists of retinoid X receptor alpha signaling (AID 588546; active = well fitted inhibition curve with a large enough effect in the signal ratio, with a control signal flat, not every such curve was filed as active; the % refers to the signal ratio;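 note: cells stimulated with 9-cis-retinoic acid as agonist; % is set by controls: 0 for no effect and ±100 for the full control effect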); conditions: HEK293T RXRa-UAS-bla, beta-lactamase ratio, antagonist mode; measured here: W530 green channel, cytotoxicity proxy
Outline: (§1)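 Beta-lactamase reporter inhibition, read as CCF4 fluorescence ratio (ex 405, em 460/530 nm) after 2 h at RT. HEK293T UAS-bla cells, 2500/well, were stimulated with 9-cis-RA at 500 or 100 nM final alongside test compound for 18 h at 37 C.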

[12] = biological target: Retinoic acid receptor RXR-alpha (Homo sapiens) (UniProt P19793); assay: as above; conditions: HEK293T RXRa-UAS-bla, beta-lactamase ratio, antagonist mode
Outline: as §1

[13] = S16 Schwann cell PMP22 intronic element beta-lactamase assay (AID 624044); conditions: S16 rat Schwann cells, PMP22 element beta-lactamase FRET, 24 h; series mostly up to 38.3 µM;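 note: 0% = DMSO and -100% = potassium clavulanate positive control; nearly all actives have a fitted effect of over 15% in size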
Outline: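 Rat S16 Schwann cells with beta-Lac driven by a PMP22 intronic element, compound-treated 24 h at 37 °C. LiveBLAzer FRET B/G read: 460 nm normalized to potassium clavulanate vs DMSO; 535 nm FRET as viability; concentration-effect curves classified.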

[14] = qHTS assay for small molecule agonists of the antioxidant response element (ARE) signaling pathway (AID 651741; active = well fitted activation curve with a large enough effect in the signal ratio; the % refers to the signal ratio; note: potency is the fitted concentration of half-maximal effect); conditions: HepG2 ARE-bla reporter, beta-lactamase FRET ratio, 16 h; series mostly up to 96 µM
Outline: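 CellSensor ARE-bla HepG2 cells (2,000/well) carrying ARE-driven beta-lactamase, exposed 16 h at 37 C. LiveBLAzer B/G FRET substrate added for 2 h at room temperature; fluorescence intensity read.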

[15] = qHTS assay for small molecule activators of the p53 signaling pathway (AID 651743; active = well fitted activation curve with a large enough effect in the signal ratio, not every such curve was filed as active; the % refers to the signal ratio; note: % of control where 0% means no effect); conditions: HCT-116 p53RE-bla, beta-lactamase FRET ratio, 16 h; activation: stronger effect = higher value
Outline: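 p53RE-bla HCT-116 cells carrying a beta-lactamase reporter under p53 response elements were exposed to compounds for 16 hours at 37 C. Reporter activity read as fluorescence after 2 hours at room temperature with LiveBLAzer B/G FRET substrate.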

[16] = qHTS assay for small molecule activators of the nuclear factor-kappa B (NF-kB) signaling pathway (AID 651749; active = well fitted activation curve with a large enough effect in the signal ratio; the % refers to the signal ratio; note: % of control where 0% means no effect); conditions: NF-kB-bla ME-180 cells, beta-lactamase FRET ratio, 16 h; stronger effect = higher value
Outline: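 NF-kB-bla ME-180 cells carrying a beta-lactamase reporter under an NF-kB response element, 2,000 cells/well, exposed to compound for 16 hr at 37C; FRET-based beta-lactamase fluorescence read-out of pathway activation.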

[17] = qHTS assay for environmental chemicals that activate the Aryl hydrocarbon Receptor (AhR) signaling pathway (AID 651777; active = well fitted curve in the direction sought with a large enough effect; an effect the other way counts as inactive or inconclusive; note: % of control where 0% means no effect; nearly all actives have a fitted effect of over 15% in size); conditions: 1A2-DRE human hepatoma cells, luciferase, 24 h; activation: stronger effect = higher value
Outline: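 Human hepatoma 1A2-DRE cells stably carrying a DRE/CYP1A2 promoter–luciferase reporter, 1,200 cells/well, exposed to compound 24 hr at 37 C. Luciferase read by One-Glo luminescence after 30 min at room temperature; increased signal marks AhR activation.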

[18] = biological target: Peroxisome proliferator-activated receptor alpha (Homo sapiens) (UniProt Q07869); assay: qHTS assay for small molecule agonists of the peroxisome proliferator-activated receptor alpha (PPARalpha) signaling pathway (AID 651778; active = well fitted curve in the direction sought with a large enough effect; an effect the other way counts as inactive or inconclusive; note: % of control where 0% means no effect); conditions: PathHunter PPARalpha complementation, chemiluminescence, 6 h; max response: stronger effect = higher value
Outline: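 Enzyme-fragment complementation assay in which ligand-bound PPARalpha translocates and forms an active enzyme that generates chemiluminescence. Cells were plated overnight, exposed to compound for 6 hr at 37 C, and then given detection reagent for 60 min at room temperature.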

[19] = qHTS assay for small molecule agonists of the antioxidant response element (ARE) signaling pathway measured by Nrf2-dependant transcriptional activity - cell viability counter screen (AID 720653; active = well fitted curve in the direction sought with a large enough effect in the repeat runs; an effect the other way counts as inactive or inconclusive; note: % is set by controls: 0 for no effect and ±100 for the full control effect); conditions: ARE-bla HepG2 viability, CellTiter-Glo ATP luminescence, 16 h; max response: stronger effect = lower value
Outline: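 ARE-bla HepG2 cells treated with compounds for 16 h at 37C; this counter screen measures viability as intracellular ATP by CellTiter-Glo luminescence after 30 min at room temperature.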

[20] = biological target: Nuclear receptor subfamily 1 group I member 2 (Rattus norvegicus) (UniProt Q9R1A7); assay: qHTS assay for small molecule activators of the rat pregnane X receptor (rPXR) signaling pathway (AID 651751; call rule not given here; note: 0% is about no effect); conditions: rPXR reporter cells, luciferase (One-Glo), 24 h
Chain of Nuclear receptor subfamily 1 group I member 2 (Rattus norvegicus) (Q9R1A7 whole entry, looked up): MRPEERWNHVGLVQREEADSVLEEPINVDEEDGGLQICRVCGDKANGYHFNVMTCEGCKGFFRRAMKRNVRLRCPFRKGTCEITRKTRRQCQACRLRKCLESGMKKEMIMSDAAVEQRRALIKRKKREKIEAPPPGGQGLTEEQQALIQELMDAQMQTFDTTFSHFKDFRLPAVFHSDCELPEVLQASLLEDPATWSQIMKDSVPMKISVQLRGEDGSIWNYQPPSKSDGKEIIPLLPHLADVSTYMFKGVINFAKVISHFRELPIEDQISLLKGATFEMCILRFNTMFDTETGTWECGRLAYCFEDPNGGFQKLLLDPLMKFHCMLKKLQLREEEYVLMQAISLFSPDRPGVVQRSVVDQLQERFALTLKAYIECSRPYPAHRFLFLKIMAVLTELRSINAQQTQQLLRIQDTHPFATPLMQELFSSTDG

Chain of Estrogen receptor (Homo sapiens) (P03372 whole entry, looked up): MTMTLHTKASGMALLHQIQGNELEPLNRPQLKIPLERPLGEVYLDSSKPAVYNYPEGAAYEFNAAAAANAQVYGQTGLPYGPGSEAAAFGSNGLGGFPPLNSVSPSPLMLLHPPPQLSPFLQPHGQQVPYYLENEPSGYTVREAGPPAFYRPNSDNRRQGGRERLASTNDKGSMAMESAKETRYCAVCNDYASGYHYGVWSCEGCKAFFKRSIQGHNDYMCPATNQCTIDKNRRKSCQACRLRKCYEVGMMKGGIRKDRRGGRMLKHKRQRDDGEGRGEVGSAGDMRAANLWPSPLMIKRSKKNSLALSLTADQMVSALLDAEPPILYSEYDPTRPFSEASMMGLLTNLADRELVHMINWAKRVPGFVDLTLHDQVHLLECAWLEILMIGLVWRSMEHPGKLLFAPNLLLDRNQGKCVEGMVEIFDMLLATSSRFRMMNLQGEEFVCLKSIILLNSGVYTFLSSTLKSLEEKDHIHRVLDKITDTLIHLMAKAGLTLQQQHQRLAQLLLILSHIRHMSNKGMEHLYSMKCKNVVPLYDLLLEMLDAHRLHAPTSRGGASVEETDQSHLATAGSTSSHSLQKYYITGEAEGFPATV
Chain of Retinoic acid receptor RXR-alpha (Homo sapiens) (P19793 whole entry, looked up): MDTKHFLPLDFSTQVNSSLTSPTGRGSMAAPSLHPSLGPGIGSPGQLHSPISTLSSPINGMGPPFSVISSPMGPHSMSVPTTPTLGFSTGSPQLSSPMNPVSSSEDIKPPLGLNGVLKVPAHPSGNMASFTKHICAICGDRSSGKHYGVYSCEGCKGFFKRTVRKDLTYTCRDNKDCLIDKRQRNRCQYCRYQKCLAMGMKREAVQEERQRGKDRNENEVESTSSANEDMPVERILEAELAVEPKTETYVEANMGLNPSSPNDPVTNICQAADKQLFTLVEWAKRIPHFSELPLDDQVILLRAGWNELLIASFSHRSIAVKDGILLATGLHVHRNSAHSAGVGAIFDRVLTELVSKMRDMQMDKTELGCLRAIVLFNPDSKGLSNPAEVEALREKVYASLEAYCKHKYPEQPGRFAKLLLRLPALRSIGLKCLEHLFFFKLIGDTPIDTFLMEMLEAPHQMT
Chain of Peroxisome proliferator-activated receptor alpha (Homo sapiens) (Q07869 whole entry, looked up, the tested form may be a part): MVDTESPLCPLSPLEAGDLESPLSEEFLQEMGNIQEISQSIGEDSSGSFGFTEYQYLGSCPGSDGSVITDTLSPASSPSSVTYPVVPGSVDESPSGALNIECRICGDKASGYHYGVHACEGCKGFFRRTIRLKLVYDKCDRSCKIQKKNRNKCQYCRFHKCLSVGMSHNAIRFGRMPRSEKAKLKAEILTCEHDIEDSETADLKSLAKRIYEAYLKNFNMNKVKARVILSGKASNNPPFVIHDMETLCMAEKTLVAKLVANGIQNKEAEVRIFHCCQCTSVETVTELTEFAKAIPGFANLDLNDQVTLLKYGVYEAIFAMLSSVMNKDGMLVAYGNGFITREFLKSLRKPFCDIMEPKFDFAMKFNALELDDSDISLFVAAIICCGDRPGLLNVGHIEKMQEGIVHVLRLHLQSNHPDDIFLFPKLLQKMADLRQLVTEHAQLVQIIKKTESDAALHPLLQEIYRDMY
Chain of Thyroid hormone receptor beta (Homo sapiens) (P10828 whole entry, looked up): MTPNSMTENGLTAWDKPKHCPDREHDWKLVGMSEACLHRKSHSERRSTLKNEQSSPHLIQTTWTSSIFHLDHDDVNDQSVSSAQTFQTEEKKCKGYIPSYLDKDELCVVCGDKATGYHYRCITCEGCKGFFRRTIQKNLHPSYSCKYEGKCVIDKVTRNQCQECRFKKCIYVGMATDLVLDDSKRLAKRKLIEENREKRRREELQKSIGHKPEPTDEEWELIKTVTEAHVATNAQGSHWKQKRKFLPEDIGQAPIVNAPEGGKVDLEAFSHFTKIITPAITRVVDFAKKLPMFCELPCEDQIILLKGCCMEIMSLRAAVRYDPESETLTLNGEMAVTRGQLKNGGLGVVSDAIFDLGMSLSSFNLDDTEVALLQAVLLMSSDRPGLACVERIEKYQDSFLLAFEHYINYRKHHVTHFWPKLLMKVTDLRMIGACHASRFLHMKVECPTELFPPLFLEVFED
Chain of Luciferin 4-monooxygenase (Photinus pyralis) (P08659 whole entry, looked up): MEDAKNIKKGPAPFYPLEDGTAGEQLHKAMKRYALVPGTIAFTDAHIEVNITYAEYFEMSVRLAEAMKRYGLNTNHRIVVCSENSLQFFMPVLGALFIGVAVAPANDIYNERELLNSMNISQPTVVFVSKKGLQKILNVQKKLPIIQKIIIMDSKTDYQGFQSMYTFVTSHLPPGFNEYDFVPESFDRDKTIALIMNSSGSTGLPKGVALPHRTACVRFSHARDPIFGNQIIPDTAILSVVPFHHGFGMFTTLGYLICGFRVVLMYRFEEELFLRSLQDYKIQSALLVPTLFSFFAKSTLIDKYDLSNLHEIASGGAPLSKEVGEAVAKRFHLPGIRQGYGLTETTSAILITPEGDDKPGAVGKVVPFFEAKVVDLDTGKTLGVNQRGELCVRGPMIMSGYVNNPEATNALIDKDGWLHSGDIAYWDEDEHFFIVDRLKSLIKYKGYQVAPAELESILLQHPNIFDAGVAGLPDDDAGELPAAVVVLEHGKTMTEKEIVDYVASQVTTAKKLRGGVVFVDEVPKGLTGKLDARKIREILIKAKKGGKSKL
Chain of Bile acid receptor (Homo sapiens) (Q96RI1 whole entry, looked up): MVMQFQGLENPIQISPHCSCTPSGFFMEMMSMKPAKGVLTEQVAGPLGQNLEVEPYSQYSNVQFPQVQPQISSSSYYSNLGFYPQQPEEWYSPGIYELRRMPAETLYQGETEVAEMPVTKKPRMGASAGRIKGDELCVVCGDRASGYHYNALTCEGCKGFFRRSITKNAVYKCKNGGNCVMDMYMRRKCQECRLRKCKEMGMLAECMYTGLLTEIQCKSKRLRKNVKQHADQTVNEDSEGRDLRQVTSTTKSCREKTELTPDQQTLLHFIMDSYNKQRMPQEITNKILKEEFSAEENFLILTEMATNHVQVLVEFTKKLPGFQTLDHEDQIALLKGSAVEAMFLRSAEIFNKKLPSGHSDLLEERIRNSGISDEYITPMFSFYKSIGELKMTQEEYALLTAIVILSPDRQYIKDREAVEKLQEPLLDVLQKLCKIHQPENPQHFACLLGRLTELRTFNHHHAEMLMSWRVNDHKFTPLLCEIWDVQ
Chain of Vitamin D3 receptor (Homo sapiens) (P11473 whole entry, looked up): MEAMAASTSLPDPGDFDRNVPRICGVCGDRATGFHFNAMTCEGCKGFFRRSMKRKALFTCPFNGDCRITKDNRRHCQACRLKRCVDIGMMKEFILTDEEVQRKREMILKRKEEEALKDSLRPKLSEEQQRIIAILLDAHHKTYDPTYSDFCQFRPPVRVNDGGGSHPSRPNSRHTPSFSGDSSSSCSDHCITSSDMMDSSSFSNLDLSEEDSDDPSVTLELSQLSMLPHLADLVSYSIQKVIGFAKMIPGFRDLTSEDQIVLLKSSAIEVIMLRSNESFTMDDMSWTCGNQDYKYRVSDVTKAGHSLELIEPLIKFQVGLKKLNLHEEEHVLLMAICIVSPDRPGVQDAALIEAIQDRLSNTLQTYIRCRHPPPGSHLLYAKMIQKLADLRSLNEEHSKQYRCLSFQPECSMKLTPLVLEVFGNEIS

C[C@]12CC[C@H]3c4ccc(O)cc4CC[C@@H]3[C@H]1CC[C@@H]2OP(=O)(O)O
inactive: outcome [1] | Potency [2]

N[C@@H](Cc1ccccc1)C(=O)O
inactive: outcome [3] | Potency [5] | Potency [7] | Potency [9] | Potency [10] | max response [12] 7.11% | Potency [2] | outcome [13] | activation [15] -1.26% | activation [16] 0.13% | activation [17] -0.444% | max response [18] -0.0138% | max response [19] -5.99% | max response [20] -0.251%
-15%: max response [11]
active: Potency [4] 11.2 µM | Potency [14] 54.5 µM
-16.9%: max response [6]
-4.85%: max response [8]
